Results filed as inconclusive are left out. Active and inactive are the calls of the source. Calls follow the shape of the dose curve; as a rule, active = well fitted curve in the direction sought with a large enough effect; inconclusive = small, poorly fitted or top-dose-only effect, or another doubt; inactive = no such curve, though single readings can be large; an effect the other way counts as inactive or inconclusive.
Key:
[1] = U-118MG Cancer Cell Toxicity qHTS against the NCATS CANVASS Library (AID 1347351)
Method in brief: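 Viability read-out: CellTiter-Glo luminescence after 72 h compound exposure at 37 °C/5% CO2. Cells plated at 1000/well, 4 h pre-incubation; 11-point titration. Bortezomib served as control.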

[2] = COV-362 Cancer Cell Toxicity qHTS against the NCATS CANVASS Library (AID 1347352)
Method in brief: (§1)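 Toxicity was measured as CellTiter-Glo luminescence after 72 h exposure to an 11-point compound series. Compound was added to 1000 cells/well 4 h after seeding.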

[3] = A2780 Cisplatin Sensitive Ovarian Cancer Cell Toxicity qHTS against the NCATS CANVASS Library (AID 1347353); settings: A2780 ovarian cancer viability, ATPLite luminescence, 72 h; at 46.1 µM (top of the series); also: nearly all actives have a fitted effect of over 60% in size
Method in brief: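 Cisplatin-sensitive A2780 ovarian cells (750/well) received compound in 11 concentrations, and were incubated 72 h at 37 °C. ATP content was measured by ATPLite luminescence; bortezomib served as control.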

[4] = UWB1.289-WTBRCA1 Cancer Cell Toxicity qHTS against the NCATS CANVASS Library (AID 1347354); settings: UWB1.289-WTBRCA1 viability, CellTiter-Glo luminescence, 72 h; at 38.3 µM (top of the series)
Method in brief: as §1

[5] = HEK-293 Cancer Cell Toxicity qHTS against the NCATS CANVASS Library (AID 1347355); settings: HEK-293 viability, CellTiter-Glo luminescence, 72 h; at 46.1 µM (top of the series); also: nearly all actives have a fitted effect of over 65% in size
Method in brief: as §1

[6] = HPAF-II 24hr Apoptosis Induction qHTS against the NCATS CANVASS Library (AID 1347356)
Method in brief: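 Caspase-Glo 3/7 luminescence, read after 15 min room-temperature development, measures apoptosis in HPAF-II cells treated 24 h at 37 degrees C with an 11-point concentration series; 500 cells/well; doxorubicin control.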

[7] = HEK293 18hr Apoptosis Induction qHTS against the NCATS CANVASS Library (AID 1347357)
Method in brief: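 Caspase-Glo 3/7 luminescence (15 min, room temperature) measured apoptosis after an 18-hour, 37 degrees C exposure of HEK293 cells (500 cells/well) to compounds in 11 points.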

[8] = HPAF-II 12hr Apoptosis Induction qHTS against the NCATS CANVASS Library (AID 1347358)
Method in brief: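 Caspase-3/7 activation by DEVD-substrate luminescence (Caspase-Glo 3/7, 15 min, room temperature) after a 12-hour compound exposure in 11 concentrations, of HPAF-II pancreatic cells seeded at 500/well in DMEM with 10% FBS.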

[9] = HEK293 24hr Apoptosis Induction qHTS against the NCATS CANVASS Library (AID 1347359)
Method in brief: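 HEK293 cells (500/well, DMEM + 10% FBS) were exposed to compounds in an 11-point series for 24 hours at 37 degrees C, then caspase-3/7 activity was read by Caspase-Glo DEVD luciferase luminescence after 15 min.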

[10] = HPAF-II 18hr Apoptosis Induction qHTS against the NCATS CANVASS Library (AID 1347360)
Method in brief: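 Caspase-3/7 activation was measured with luminescent Caspase-Glo 3/7 reagent (15 min, RT) in HPAF-II cancer cells (500 cells/well). Before detection, cells had been treated for 18 h at 37 C with compounds (11 points).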

[11] = HEK293 12hr Apoptosis Induction qHTS against the NCATS CANVASS Library (AID 1347361)
Method in brief: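 HEK293 cells (500/well, DMEM + 10% FBS) were exposed to natural products across an 11-point series for 12 hours at 37 degrees C. Caspase-3/7 activity was then measured with DEVD luciferase luminescence after 15 min at room temperature.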

[12] = system: NAD(P)H diaphorase (Clostridium kluyveri); experiment: Diaphorse counterscreen qHTS: Assay Interference Panel against the NCATS CANVASS Library (AID 1347362)
Method in brief: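 Clostridium kluyveri diaphorase in PBS with 0.01% Tween-20 was preincubated 15 min at room temperature in the dark with compounds (11-point series). Resorufin fluorescence (ex 525/20, em 598/25) was read 5 min after adding resazurin/NADH.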

[13] = biological target: Luciferin 4-monooxygenase (Photinus pyralis) (UniProt P08659); experiment: Firefly luciferase counterscreen qHTS: Assay Interference Panel against the NCATS CANVASS Library (AID 1347363)
Method in brief: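 Purified P. pyralis luciferase was added to compounds (11-point series) preincubated 15 min at room temperature with substrate containing 0.013 mM D-luciferin and 0.013 mM ATP; luminescence was read after 5 min.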

[14] = KB-8-5-11 Cancer Cell Toxicity qHTS against the NCATS CANVASS Library (AID 1347364); settings: KB-8-5-11 MDR cells viability, CellTiter-Glo, 72 h; at 46.1 µM (top of the series); also: nearly all actives have a fitted effect of over 75% in size
Method in brief: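 Viability read as CellTiter-Glo luminescence after 72 h at 37 °C, 5% CO2. 11-point compound series on 500 KB-8-5-11 cells/well in DMEM/10% FBS. Follow-up plating included 1 uM tariquidar in the medium.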

[15] = KB-3-1 Cancer Cell Toxicity qHTS against the NCATS CANVASS Library (AID 1347366); settings: KB-3-1 viability, CellTiter-Glo luminescence, 72 h; at 46.1 µM (top of the series); also: nearly all actives have a fitted effect of over 75% in size
Method in brief: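 CellTiter-Glo luminescence measured viability after 72 h at 37C. KB-3-1 cells were seeded at 500 per well in DMEM/10% FBS.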

[16] = qHTS for ATAD5 Agonist screened against the NCATS CANVASS Library (AID 1347367);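 also: luciferase reporter driven by ATAD5 which rises upon DNA damage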
Method in brief: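 Genotoxicity via ATAD5-luciferase luminescence after 16 h compound exposure (11-point series) at 37C in HEK293T-ATAD5 cells. CellTiter-Fluor viability read precedes the luminescence read; MMS serves as positive control.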

[17] = MCF7 Cancer Cell Toxicity qHTS against the NCATS CANVASS Library (AID 1347369); settings: MCF7 viability, ATP luminescence (CellTiter-Glo), 72 h; at 46 µM (top of the series)
Method in brief: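 Cytotoxicity was measured as CellTiterGlo luminescence (ATP) after 72 h at 37 °C. The cells were MCF7 at 500 per well, with an 11-point compound concentration series.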

[18] = qHTS for ATAD5 Antagonist screened against the NCATS CANVASS Library (AID 1347370);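 also: HEK293T cells carrying an ATAD5 luciferase reporter co-treated with 10 µM 5-fluorouridine; nearly all actives have a fitted effect of over 65% in size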
Method in brief: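 Compounds (11-point) co-dosed with 10 µM 5-FUrd for 16 h at 37 °C onto HEK293T-ATAD5 luciferase reporter cells. Viability measured by CellTiter-Fluor fluorescence, then ATAD5 reporter signal by luminescence.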

[19] = J3T Cancer Cell Toxicity qHTS against the NCATS CANVASS Library (AID 1347371);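 also: J3T is a canine glioma cancer cell line seeded at 500 cells per well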
Method in brief: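 Cytotoxicity read as CellTiterGlo ATP luminescence after 72 h incubation (37C, 5% CO2) of J3T canine glioma cells (500/well) with an 11-point compound series.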

[20] = biological target: Nuclear receptor subfamily 1 group I member 3 (Homo sapiens) (UniProt Q14994); experiment: qHTS for Constitutive Androstane Receptor (CAR) Antagonist screened against the NCATS CANVASS Library (AID 1347372);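 also: cells stimulated with 50 nM CITCO agonist so inhibition reflects antagonism; luciferase from CYP2B6 promoter reporter driven by hCAR in HepG2 cells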
Method in brief: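 Cells were seeded and left 4hr to attach, then received compound at 11 concentrations and 50 nM CITCO. Following 24hr incubation, fluorescence viability and luciferase luminescence were read sequentially.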

Measured: outcome

Sequence of Nuclear receptor subfamily 1 group I member 3 (Homo sapiens) (Q14994 whole entry, looked up): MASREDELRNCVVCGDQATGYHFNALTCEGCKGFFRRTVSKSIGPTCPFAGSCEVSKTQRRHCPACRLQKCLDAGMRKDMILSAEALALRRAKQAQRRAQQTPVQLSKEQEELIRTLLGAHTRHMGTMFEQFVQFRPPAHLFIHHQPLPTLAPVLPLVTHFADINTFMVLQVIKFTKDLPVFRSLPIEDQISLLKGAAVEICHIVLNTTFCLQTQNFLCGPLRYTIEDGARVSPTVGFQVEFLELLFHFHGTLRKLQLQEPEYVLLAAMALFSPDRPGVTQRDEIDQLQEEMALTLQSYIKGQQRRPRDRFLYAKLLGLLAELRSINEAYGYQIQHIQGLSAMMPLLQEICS
Sequence of Luciferin 4-monooxygenase (Photinus pyralis) (P08659 whole entry, looked up): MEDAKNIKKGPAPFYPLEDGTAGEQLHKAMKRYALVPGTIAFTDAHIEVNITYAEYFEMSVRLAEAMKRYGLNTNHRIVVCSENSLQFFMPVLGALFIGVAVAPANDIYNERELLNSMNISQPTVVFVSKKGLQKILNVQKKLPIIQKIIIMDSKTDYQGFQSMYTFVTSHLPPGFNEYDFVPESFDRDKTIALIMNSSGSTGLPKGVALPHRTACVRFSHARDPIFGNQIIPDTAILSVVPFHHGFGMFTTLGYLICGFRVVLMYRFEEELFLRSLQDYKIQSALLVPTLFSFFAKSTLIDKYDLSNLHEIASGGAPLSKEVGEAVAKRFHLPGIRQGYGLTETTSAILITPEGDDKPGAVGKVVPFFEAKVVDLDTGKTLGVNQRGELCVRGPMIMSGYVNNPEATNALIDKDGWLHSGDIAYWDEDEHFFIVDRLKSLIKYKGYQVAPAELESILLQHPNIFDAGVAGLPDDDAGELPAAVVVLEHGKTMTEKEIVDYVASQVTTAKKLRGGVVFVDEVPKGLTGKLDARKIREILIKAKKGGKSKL

CN1CCC[C@@H]1c1cccnc1
inactive: all assays above

Reference: PubChem BioAssay (NCATS)
